C diff growth: C. difficile growth inhibition; Clostridium difficile clinical isolate growth, OD600, 24 h; hits give low values; actives 0.25% (n = 86,000); growth activity, negative = inhibition, % at 16 µg/mL (by protocol);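 active = mean growth activity at or below -80% and every replicate also at or below -80%; inconclusive = mean at or below -80% but some replicate above -80%; inactive = mean growth activity above -80%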
Tcruzi prolif: inhibitors of T. cruzi proliferation. T. cruzi beta-gal in NIH3T3, GalScreen luminescence, 90 h. inhibition, % at 8.34 µM. actives 5.9% (n = 77,000). AID 624255;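 active = mean inhibition above about 93%, with at least 55% of replicates each passing it, limit read from the data, passing the limit was not always enough; inconclusive = only one of those two conditions holds; inactive = neither condition holds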
Pf Dd2 inh: blocks growth of Plasmodium falciparum Dd2 parasites | P. falciparum Dd2 growth, SYBR Green, 72 h; hits give low values | AID 1159554 | actives 2.3% (n = 94,000) | activity change, % at 10 µM; in the data active = activity change below about -80%; inconclusive = no clear call, values can overlap the other calls
Hits are given with their value; . = inactive; ? = inconclusive; / = no result given; ! = a repeat was not active. In the library only some 6.8% were active in any assay of this set; here they are far more common.

SMILES | C diff growth | Tcruzi prolif | Pf Dd2 inh
C[C@@H]1CN([C@H](C)CO)C(=O)c2cc(NS(=O)(=O)c3ccc(F)cc3)ccc2O[C@@H]1CN(C)Cc1ccc(C(F)(F)F)cc1 | . | . | .
COc1ccc2c3c([nH]c2c1)[C@@H](CO)N(Cc1ccccc1)CC31CCN(C(=O)c2cccnc2)CC1 | . | / | -89.9
C[C@@H]1CN([C@@H](C)CO)C(=O)c2cc(NC(=O)Nc3ccccc3)ccc2O[C@@H](C)CCCCO[C@@H]1CN(C)S(=O)(=O)c1ccc(Cl)cc1 | / | . | -87
O=C(c1cccnc1)N1C[C@@H]2N[C@H](C1)C2c1ccc(-c2cccnc2)cc1 (stereo partly specified) | . | / | .
O=C(C1CCC1)N1C[C@@H]2N[C@H](C1)C2c1ccc(-c2cccc(F)c2)cc1 (stereo partly specified) | . | / | .
CN1C(=O)c2cc(NC(=O)c3ccc(C(F)(F)F)cc3)ccc2OC[C@H]2O[C@H](CC(=O)NC3Cc4ccccc4C3)CC[C@H]21 | / | . | .
Cc1ccccc1S(=O)(=O)N1C[C@@H](O)COC[C@@H]2O[C@@H](CC(=O)NCc3ccccc3Cl)CC[C@H]21 | . | . | /
O=C(N[C@H]1CC[C@@H](CCNS(=O)(=O)c2ccc(F)cc2)O[C@@H]1CO)C1CC1 | . | / | .
CCCC#Cc1ccc2c(c1)O[C@H](CN(C)S(=O)(=O)c1cccc(OC)c1)[C@@H](C)CN([C@@H](C)CO)S2(=O)=O | / | / | .
CCC(=O)N1C[C@@H](C)[C@H](OC)CN(C)C(=O)c2ccc(NC(=O)c3ccno3)cc2OC[C@@H]1C | . | / | .
OC[C@H]1[C@H](c2ccc(-c3ccc(F)cc3)cc2)[C@@H]2CN(CCC(F)(F)F)CCCCN12 | . | . | .
CO[C@@H]1CN(C)C(=O)c2ccc(NC(=O)c3cc(C)on3)cc2OC[C@@H](C)N(S(=O)(=O)c2cccc(C)c2)C[C@H]1C | / | / | -86
COc1cccc(CN(C)C[C@H]2OCc3ccccc3-c3c(n(C)c4ccccc34)C(=O)N([C@@H](C)CO)C[C@H]2C)c1 | . | / | -87
C[C@H](CO)N1C[C@H](C)[C@@H](CN(C)Cc2ccc(-c3ccccc3)cc2)OCc2ccccc2-c2c(n(C)c3ccccc23)C1=O | . | / | -92
C[C@H]1CN([C@@H](C)CO)C(=O)c2c(c3ccccc3n2C)-c2ccccc2CO[C@@H]1CN(C)Cc1cccc(F)c1 | . | / | .
C[C@H]1CN([C@@H](C)CO)C(=O)c2cccc(NS(=O)(=O)c3cn(C)cn3)c2O[C@H]1CN(C)C(=O)Nc1ccc(C(F)(F)F)cc1 | . | . | -85.0
COc1ccc2c3c(n(C)c2c1)[C@@H](CO)N(C(=O)C1CCC1)CC31CN(C(=O)Nc2cccc(F)c2)C1 | . | / | -87
Cc1ccc(-c2ccc3c(c2)O[C@@H](CN(C)Cc2cncnc2)[C@@H](C)CN([C@H](C)CO)S3(=O)=O)cc1 | . | / | .
Cc1noc(C)c1S(=O)(=O)Nc1ccc2c(c1)C(=O)N([C@H](C)CO)C[C@H](C)[C@H](CN(C)S(=O)(=O)c1ccccc1)OCCCC[C@@H](C)O2 | . | . | .
C[C@H](CO)N1C[C@H](C)[C@@H](CN(C)C)Oc2ccc(NS(=O)(=O)c3ccccc3)cc2CC1=O | . | / | .
Cc1noc(C)c1NC(=O)Nc1ccc2c(c1)C(=O)N([C@@H](C)CO)C[C@@H](C)[C@H](CN(C)C(=O)Nc1ccc(C(F)(F)F)cc1)OCCCC[C@H](C)O2 | . | . | .
COCC(=O)N1CCCCN2[C@H](C1)[C@@H](c1ccc(C#Cc3ccccc3)cc1)[C@@H]2CO | . | . | .
CN(C)CC(=O)N[C@@H]1CC[C@@H](CCNC(=O)Nc2ccc(C(F)(F)F)cc2)O[C@@H]1CO | -100 | . | .
COc1cc(CN2CC3(CCN(S(=O)(=O)c4cccs4)CC3)c3c(n(C)c4cc(OC)ccc34)[C@H]2CO)cc(OC)c1 | . | / | .
COc1ccccc1S(=O)(=O)N1[C@@H]2CNC[C@H]1C2c1ccc(-c2ccccc2)cc1 (stereo partly specified) | . | / | .
SMILES | C diff growth | Tcruzi prolif | Pf Dd2 inh
COc1ccc(NC(=O)Nc2ccc3c(c2)[C@@H]2C[C@@H](CC(=O)N4CCCCC4)O[C@@H](CO)[C@@H]2O3)cc1 | . | . | .
COc1ccccc1NC(=O)N1CCCCN2[C@H](CO)[C@H](c3ccc(C#CC4CC4)cc3)[C@H]2C1 | . | / | .
COc1ccc(S(=O)(=O)N(C)C[C@H]2OCCCC[C@H](C)Oc3ccc(NC(=O)NC4CCCCC4)cc3C(=O)N([C@@H](C)CO)C[C@@H]2C)cc1 | . | . | .
C[C@@H]1CN([C@H](C)CO)C(=O)c2c(c3ccccc3n2C)-c2ccccc2CO[C@@H]1CN(C)Cc1cccc(F)c1 | . | / | -88
COC(=O)C[C@@H]1CC[C@@H]2[C@H](COc3ccc(NC(=O)Nc4cccc(Cl)c4)cc3C(=O)N2C)O1 | . | . | .
Cc1ccc(S(=O)(=O)N(C)C[C@@H]2Oc3ccc(NS(=O)(=O)c4ccc(Cl)cc4)cc3CC(=O)N([C@H](C)CO)C[C@H]2C)cc1 | . | . | .
C[C@@H]1CN([C@H](C)CO)C(=O)c2cccc(NC(=O)c3ccc(-c4nccs4)cc3)c2O[C@H]1CN(C)Cc1ccc(Oc2ccccc2)cc1 | / | . | .
CC(C)NC(=O)Nc1ccc2c(c1)C(=O)N([C@@H](C)CO)C[C@@H](C)[C@H](CN(C)C(=O)Nc1cccc3ccccc13)OCCCC[C@H](C)O2 | . | . | -86
C[C@H](CO)N1C[C@H](C)[C@H](CN(C)Cc2ccc(Cl)c(Cl)c2)Oc2ccc(NC(=O)C3CCCCC3)cc2C1=O | . | . | .
C[C@@H]1CN([C@@H](C)CO)C(=O)c2cc(-c3cccc(F)c3)cnc2O[C@H]1CN(C)C(=O)c1ccccn1 | . | / | .
COc1ccc2c3c([nH]c2c1)[C@H](CO)N(Cc1cccnc1)CC31CCN(C(=O)CN(C)C)CC1 | . | / | -86.0
Cc1cc(C(=O)Nc2cccc3c2O[C@H](CN(C)Cc2ccc(C(F)(F)F)cc2)[C@H](C)CN([C@H](C)CO)C3=O)n(C)n1 | . | . | .
COc1ccc(S(=O)(=O)N(C)C[C@@H]2Oc3ccc(NS(C)(=O)=O)cc3C(=O)N([C@H](C)CO)C[C@@H]2C)cc1 | . | . | .
OC[C@@H]1[C@H](c2ccc(-c3ccc(F)cc3)cc2)[C@@H](CNC2CCCC2)N1CCC(F)(F)F | . | / | -97
COc1cccc(-c2ccc3c(c2)[C@@H]2[C@@H](CCN2C(=O)C2CC2)[C@H](CO)N3)c1 | . | / | .
C[C@H](CO)N1C[C@H](C)[C@H](CN(C)C(=O)Nc2ccc(C(F)(F)F)cc2)OCCCC[C@H](C)Oc2ccc(NC(=O)Nc3ccc(F)cc3)cc2C1=O | . | ? | .
N#Cc1cccc(-c2ccc(C3[C@@H]4CN(C(=O)C5CCCCC5)C[C@H]3N4)cc2)c1 (stereo partly specified) | . | / | .
C[C@H]1CN([C@@H](C)CO)C(=O)c2ccccc2-c2ccccc2CO[C@@H]1CN(C)Cc1ccc(Cl)c(Cl)c1 | . | / | -84.8
C[C@@H]1CCCCO[C@H](CN(C)CC2CC2)[C@H](C)CN([C@@H](C)CO)C(=O)c2cc(NC(=O)Nc3ccc(F)cc3)ccc2O1 | . | . | .
N#Cc1ccc(-c2ccc([C@@H]3[C@@H]4CN(Cc5cocn5)C[C@H]3N4)cc2)cc1 | . | / | ?

Screening results (PubChem BioAssay)
